Here are results for 10 molecules from ChEMBL document CHEMBL1961873, “Compounds: GSK PKIS; Assays: Nanosyn kinase panel” (2012).

Assay [1] concerns the target Sphingosine kinase 1 (Homo sapiens) (UniProt Q9NYA1). The settings on record: at 1 µM.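 Also: mean SPHK1 inhibition value reported from the GSK PKIS kinase panel screen.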
Assay [2] deals with T1, Sphingosine kinase 2 (Homo sapiens) (UniProt Q9NRA0).
T1 sequence (whole entry): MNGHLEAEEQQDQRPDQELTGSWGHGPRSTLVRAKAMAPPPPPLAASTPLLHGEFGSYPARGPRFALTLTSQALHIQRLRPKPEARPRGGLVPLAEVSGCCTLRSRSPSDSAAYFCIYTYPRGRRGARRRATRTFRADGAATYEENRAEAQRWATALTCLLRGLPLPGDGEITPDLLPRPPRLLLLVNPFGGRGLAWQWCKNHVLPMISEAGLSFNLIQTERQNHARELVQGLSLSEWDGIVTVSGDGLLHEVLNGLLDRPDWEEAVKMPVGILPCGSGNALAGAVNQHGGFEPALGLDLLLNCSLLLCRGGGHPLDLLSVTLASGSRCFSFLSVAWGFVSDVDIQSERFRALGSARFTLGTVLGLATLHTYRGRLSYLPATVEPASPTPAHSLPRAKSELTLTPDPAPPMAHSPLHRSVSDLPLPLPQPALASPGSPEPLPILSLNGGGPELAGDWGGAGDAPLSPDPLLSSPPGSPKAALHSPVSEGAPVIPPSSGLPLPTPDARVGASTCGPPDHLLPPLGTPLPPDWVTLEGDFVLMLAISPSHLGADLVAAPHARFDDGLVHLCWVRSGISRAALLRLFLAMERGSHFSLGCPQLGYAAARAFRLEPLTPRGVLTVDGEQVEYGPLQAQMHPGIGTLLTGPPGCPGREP
The settings on record: at 0.1 µM.

Assay [3] addresses T1, Sphingosine kinase 2 (Homo sapiens). The settings on record: at 1 µM.
In assay [4] the target is Casein kinase II subunit alpha (Homo sapiens) (UniProt P68400). The settings on record: at 0.1 µM.
For assay [5] the target is unchanged. The settings on record: at 1 µM.
Assay [6] concerns the target T2, Inhibitor of nuclear factor kappa-B kinase subunit alpha (Homo sapiens) (UniProt O15111).
T2 sequence (whole entry): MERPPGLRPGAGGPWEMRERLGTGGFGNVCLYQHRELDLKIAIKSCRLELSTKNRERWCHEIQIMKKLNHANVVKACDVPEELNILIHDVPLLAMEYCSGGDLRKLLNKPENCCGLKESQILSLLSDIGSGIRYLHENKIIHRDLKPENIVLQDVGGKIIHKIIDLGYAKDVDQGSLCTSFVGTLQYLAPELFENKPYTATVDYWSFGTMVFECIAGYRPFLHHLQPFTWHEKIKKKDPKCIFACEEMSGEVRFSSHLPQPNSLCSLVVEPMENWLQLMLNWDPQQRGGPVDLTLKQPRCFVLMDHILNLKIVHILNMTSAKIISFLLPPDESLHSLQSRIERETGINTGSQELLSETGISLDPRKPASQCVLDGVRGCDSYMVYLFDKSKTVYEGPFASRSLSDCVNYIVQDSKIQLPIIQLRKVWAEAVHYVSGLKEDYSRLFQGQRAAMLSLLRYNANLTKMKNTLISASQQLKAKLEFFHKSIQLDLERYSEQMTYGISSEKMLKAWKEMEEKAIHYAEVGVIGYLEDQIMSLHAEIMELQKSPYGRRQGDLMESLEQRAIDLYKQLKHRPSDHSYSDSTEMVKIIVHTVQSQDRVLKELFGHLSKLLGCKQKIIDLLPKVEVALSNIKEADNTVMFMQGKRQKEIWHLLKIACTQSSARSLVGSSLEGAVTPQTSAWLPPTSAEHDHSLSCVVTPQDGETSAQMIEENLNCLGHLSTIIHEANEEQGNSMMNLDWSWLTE
The settings on record: at 0.1 µM.

Assay [7] deals with T2, Inhibitor of nuclear factor kappa-B kinase subunit alpha (Homo sapiens). The settings on record: at 1 µM.
The target of assay [8] is T3, Inhibitor of nuclear factor kappa-B kinase subunit beta (Homo sapiens) (UniProt O14920).
T3 sequence (whole entry): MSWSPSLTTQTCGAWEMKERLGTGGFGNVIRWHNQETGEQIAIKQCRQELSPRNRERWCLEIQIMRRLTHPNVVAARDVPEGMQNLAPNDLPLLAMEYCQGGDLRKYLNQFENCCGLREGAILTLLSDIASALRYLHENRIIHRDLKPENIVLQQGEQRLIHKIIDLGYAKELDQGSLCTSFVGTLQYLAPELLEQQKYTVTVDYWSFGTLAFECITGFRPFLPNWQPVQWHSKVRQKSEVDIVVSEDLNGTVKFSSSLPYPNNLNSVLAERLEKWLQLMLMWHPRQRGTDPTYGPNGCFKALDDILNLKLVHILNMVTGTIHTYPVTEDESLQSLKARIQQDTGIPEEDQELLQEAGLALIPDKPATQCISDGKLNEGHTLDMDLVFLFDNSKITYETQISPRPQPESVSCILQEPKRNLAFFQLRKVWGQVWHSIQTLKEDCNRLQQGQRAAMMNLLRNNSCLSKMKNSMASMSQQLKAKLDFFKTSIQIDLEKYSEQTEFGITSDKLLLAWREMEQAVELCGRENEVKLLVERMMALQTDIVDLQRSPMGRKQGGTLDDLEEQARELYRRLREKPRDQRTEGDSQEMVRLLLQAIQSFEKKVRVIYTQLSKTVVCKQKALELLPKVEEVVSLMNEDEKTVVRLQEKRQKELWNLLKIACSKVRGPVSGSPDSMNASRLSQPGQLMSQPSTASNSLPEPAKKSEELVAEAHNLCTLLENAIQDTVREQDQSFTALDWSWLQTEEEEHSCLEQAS
The settings on record: at 0.1 µM.

For assay [9], the target named is T3, Inhibitor of nuclear factor kappa-B kinase subunit beta (Homo sapiens). The settings on record: at 1 µM.
The target of assay [10] is T4, Inhibitor of nuclear factor kappa-B kinase subunit epsilon (Homo sapiens) (UniProt Q14164).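 Also: mean inhibition of IKKε reported, from the GSK PKIS dataset.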
T4 sequence (whole entry): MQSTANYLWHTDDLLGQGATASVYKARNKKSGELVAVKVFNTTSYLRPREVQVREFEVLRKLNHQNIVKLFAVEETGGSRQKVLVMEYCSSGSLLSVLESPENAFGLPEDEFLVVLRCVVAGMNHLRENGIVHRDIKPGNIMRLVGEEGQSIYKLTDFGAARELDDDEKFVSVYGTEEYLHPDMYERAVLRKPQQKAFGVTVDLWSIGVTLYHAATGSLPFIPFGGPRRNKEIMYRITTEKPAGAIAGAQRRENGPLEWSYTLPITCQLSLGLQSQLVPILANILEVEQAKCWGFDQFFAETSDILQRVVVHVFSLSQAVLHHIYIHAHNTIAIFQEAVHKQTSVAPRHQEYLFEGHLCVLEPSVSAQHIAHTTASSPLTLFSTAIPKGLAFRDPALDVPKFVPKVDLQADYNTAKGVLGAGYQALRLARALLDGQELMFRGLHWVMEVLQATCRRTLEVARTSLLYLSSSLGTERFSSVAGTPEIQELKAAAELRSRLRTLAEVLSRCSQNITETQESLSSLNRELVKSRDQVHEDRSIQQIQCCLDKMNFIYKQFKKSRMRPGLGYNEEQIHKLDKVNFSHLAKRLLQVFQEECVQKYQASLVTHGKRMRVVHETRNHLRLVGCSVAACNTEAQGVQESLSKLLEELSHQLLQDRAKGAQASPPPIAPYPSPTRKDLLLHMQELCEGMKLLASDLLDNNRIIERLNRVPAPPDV
The settings on record: at 0.1 µM.

Sequence of Casein kinase II subunit alpha (Homo sapiens) (P68400 whole entry, looked up): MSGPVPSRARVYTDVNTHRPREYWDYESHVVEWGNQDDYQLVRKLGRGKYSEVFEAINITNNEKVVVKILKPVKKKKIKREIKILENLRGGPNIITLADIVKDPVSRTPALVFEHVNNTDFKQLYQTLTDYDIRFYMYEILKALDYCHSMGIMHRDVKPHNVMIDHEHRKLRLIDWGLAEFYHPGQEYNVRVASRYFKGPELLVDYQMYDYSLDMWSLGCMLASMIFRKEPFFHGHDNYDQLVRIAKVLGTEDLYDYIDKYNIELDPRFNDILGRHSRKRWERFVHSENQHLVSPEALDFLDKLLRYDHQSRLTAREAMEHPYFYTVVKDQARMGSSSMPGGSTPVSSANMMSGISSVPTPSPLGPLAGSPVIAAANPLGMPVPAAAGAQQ
Sequence of Sphingosine kinase 1 (Homo sapiens) (Q9NYA1 whole entry): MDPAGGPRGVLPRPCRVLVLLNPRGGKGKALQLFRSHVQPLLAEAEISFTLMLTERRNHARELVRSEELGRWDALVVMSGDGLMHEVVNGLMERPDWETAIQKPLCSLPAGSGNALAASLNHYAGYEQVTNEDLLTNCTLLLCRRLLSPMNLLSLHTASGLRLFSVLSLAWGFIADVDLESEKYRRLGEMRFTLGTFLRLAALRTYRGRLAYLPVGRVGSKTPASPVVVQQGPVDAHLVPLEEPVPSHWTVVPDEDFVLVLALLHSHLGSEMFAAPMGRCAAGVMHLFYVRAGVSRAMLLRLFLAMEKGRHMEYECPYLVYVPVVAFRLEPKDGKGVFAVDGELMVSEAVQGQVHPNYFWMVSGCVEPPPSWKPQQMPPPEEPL

A word on the inhibition: it is the change of the read-out against control, counted positive when it falls. Regarding `COC(=O)c1cncc(/C=C/c2c(C)cc(O)cc2C)c1`, the inhibition was -4% in [1]; -0.39% in [2]; -0.47% in assay [3]; 3.51% in [4]; 11.9% in [5]; 3.28% in [6]. In addition, the inhibition in assay [7] worked out at 5.67%; in [8] it was 4.7%; in [9] it was 7.41%; in assay [10], 8.93%.

With `COc1cc(/C=N/Nc2ncnc3c2cnn3C(C)C)ccc1O`, the inhibition in [1] was 7.48%; in [2] it was -1.04%; in assay [3], 1.89%; in assay [4], 2.91%; in [5], 11.8%; in [6], -0.1%. Besides, the inhibition is -0.51% in [7], 2.79% in assay [8], -2.39% in assay [9] and 1.71% in [10].

Take `COc1ccc2ncnc(Nc3ccc(OCc4ccccc4)cc3)c2c1`: the inhibition in assay [1] is -2.59%; in [2], 0.06%; in [3], 0.29%; in assay [4], 3.44%; in assay [5], 7.23%; in [6], 2.22%. Moreover, the inhibition was -0.08% in [7], 2.67% in assay [8], 3.67% in assay [9] and 3.74% in [10].

As for `NS(=O)(=O)c1ccc(-c2cc3ccncc3cc2OCc2ccccc2)cc1`, the inhibition in assay [1] is -2.02%; in assay [2], -0.23%; in assay [3], 1%; in [4] it was 5.15%; in assay [5] it was 12.6%; in [6], 0.99%. Moreover, the inhibition in assay [7] was 8.71%; in [8] it was 8.26%; in [9], 21.9%; in assay [10], 5.72%.

Take `CN1CCN(C(=O)c2ccc(NC(=O)Nc3ccc(N(C)c4ccnc(Nc5ccc(CS(C)(=O)=O)cc5)n4)cc3)cc2)CC1`: the inhibition in assay [1] is 2.73%; in [2], 0%; in assay [3], -0.74%; in assay [4], 7.1%; in assay [5], 2.55%; in assay [6], 3.61%. Further, the inhibition was determined as 9.53% in [7], 3.95% in [8], 5.76% in [9] and 4.12% in assay [10].

Regarding `COc1ccc(-c2nn3ncccc3c2-c2ccnc(Nc3cccc(C(F)(F)F)c3)n2)cc1`, the inhibition was 1.42% in assay [1]; -1.04% in [2]; -0.08% in assay [3]; 6.68% in assay [4]; 1.12% in assay [5]; 3.17% in assay [6]. Further, the inhibition in assay [7] turned out to be 8.21%; in assay [8], 3.3%; in [9], 4.64%; in [10], 4.96%.

As for `N#Cc1c(NC(=O)c2ccccc2F)sc2c1CCCC2`, the inhibition in assay [1] is 1.37%; in [2] it was 0.4%; in [3] it was -1.81%; in assay [4] it was 2.62%; in assay [5], 1.09%; in assay [6], 2.43%. Besides, the inhibition in assay [7] was 5.52%; in assay [8], -1.19%; in assay [9], -1.36%; in [10], -2.08%.

Take `[O-][S+]1CCN(Cc2ccc(-c3ccc4ncnc(Nc5ccc(OCc6ccccc6)c(Cl)c5)c4c3)o2)CC1`: the inhibition was 0.98% in [1]; 0.01% in [2]; 2.21% in [3]; 3.5% in [4]; 2.9% in assay [5]; 2.69% in assay [6]. Moreover, the inhibition in [7] is -1.63%; in [8] it was 2.83%; in assay [9] it was 1.96%; in assay [10] it was 1.93%.

On to `O=C1Nc2ccc(-c3cccnc3)cc2C1=Cc1cc(Br)c(O)c(Br)c1`, for which the inhibition in assay [1] is -0.37%; in assay [2], 0.41%; in assay [3], -1.79%; in assay [4], 4.96%; in [5], 14.5%; in assay [6], 5.26%. Further, the inhibition is 7.66% in assay [7], 4.92% in [8], 2.14% in [9] and 3.51% in assay [10].

On to `CCn1c(-c2nonc2N)nc2c(C#CC(C)(C)O)nc(OCCNC)cc21`, for which the inhibition in [1] came out at 0.34%; in assay [2], 0.23%; in [3], 3.77%; in assay [4], 3.96%; in [5], 3.67%; in [6], 8.37%. Further, the inhibition in assay [7] was 7.87%; in assay [8], 7.32%; in assay [9], 8.81%; in assay [10], 15.2%.
